Assay outcomes: PubChem BioAssay, National Center for Advancing Translational Sciences (NCATS)
AMA1 RON2 block = qHTS for Inhibitors of AMA1-RON; Towards Development of Antimalarial Drug Lead: Primary Screen. Plasmodium falciparum AMA1 (3D7) - RON2 peptide interaction. AlphaScreen AMA1-biotinylated RON2 peptide binding. Potency, µM (top dose mostly 58.2 µM), usual class: inhibitors. actives 0.2% (n = 360,000). AID 720542, 2013; further: nearly all actives have a fitted effect of over 45% in size
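AMA1 (3D7) with his tag at 25 nM final met compounds first, then biotinylated RON2 peptide at 25 nM; detection used donor plus acceptor beads, 10 µg/mL apiece, read by AlphaScreen after 30 min at room temperature.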
HCV inh = qHTS Assay for Inhibitors of Hepatitis C Virus (HCV); actives 3.4% (n = 340,000); Potency, µM (titrated, usually from 41.8 µM), actives largely listed as inhibitors; Huh7.5.1 HCVcc-Cre infection, luciferase reporter, 44 h
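Infectious HCVcc-Cre (~0.5 moi) was added to cells just after compound, with cells seeded 4 h earlier at 1,000 per well. Luciferase activity after 44 h culture reported infection; substrate was incubated 15 min at room temperature before reading.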
Pf growth 96h = Primary qHTS for delayed death inhibitors of the malarial parasite plastid, 96 hour incubation | actives 6.9% (n = 320,000) | AID 504834, 2011 | Potency, µM (doses to about 28.7 µM), hits mostly inhibitors | P. falciparum luciferase reporter growth, 96 h
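Delayed-death screen, second-generation endpoint: infected erythrocytes, 2% hematocrit, 0.05% parasitemia final; 96 hours at 37 C, 5% CO2; luciferase detection reagent; luminescence decrease equals reduced growth.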
Pf growth 48h = Primary qHTS for delayed death inhibitors of the malarial parasite plastid, 48 hour incubation; P. falciparum luciferase growth in erythrocytes, 48 h; actives 5.9% (n = 310,000); Potency, µM (doses to about 28.7 µM), usual class: inhibitors; AID 504832, 2011
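Cell-based growth assay: transgenic P. falciparum expressing firefly luciferase, cultured in red cells within RPMI 1640 containing 0.5% w/v Albumax, 24 mM bicarbonate and gentamycin. A drop in luciferase activity indicates inhibition.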
Each line names hits and unclear results; the compound was inactive in the other large screens. This is a sample that favours compounds with a hit; in the whole collection about 11% have one here. The call rests on the fitted dose curve; in most records, active means well fitted curve in the direction sought with a large enough effect; inconclusive means small, poorly fitted or top-dose-only effect, or another doubt; inactive means no such curve, though single readings can be large; an effect the other way counts as inactive or inconclusive.

Cc1cc(-c2ccccc2)nc(N(C)NC(=O)c2cccc(C(F)(F)F)c2)c1S(C)(=O)=O	Pf growth 96h 3.7µM (no result: Pf growth 48h)
COc1ccc(CCNC(=O)CN(c2cc(OC)ccc2OC)S(=O)(=O)c2ccccc2)cc1	Pf growth 48h 9.3µM
COc1ccc(N2C(=O)CSC23C(=O)Nc2ccccc23)cc1OC (stereo not given)	none (no result: Pf growth 96h)
CCn1ncc(/C=N\NC(=O)Cc2ccc([N+](=O)[O-])cc2)c1C	none
CCCCCC1=C(C(=O)OC)C(C(=O)OCC)N(S(=O)(=O)C(F)(F)F)c2ccccc21 (stereo not given)	HCV inh 11.2µM (no result: Pf growth 96h, Pf growth 48h)
CCn1c(=O)c(C(=O)NCCN2CCCCC2)c(O)c2ccccc21	HCV inh inconclusive, Pf growth 48h 8.28µM
COc1ccc(S(=O)(=O)N2CCCC2C(=O)Nc2ccc(C)cc2)cc1 (stereo not given)	none
C(=NOCCc1ccccc1)c1ccccn1	none (no result: Pf growth 96h, Pf growth 48h)
COc1ccc(-c2csc3ncnc(N4CCN(S(=O)(=O)c5cccs5)CC4)c23)cc1	HCV inh 8.9µM, Pf growth 48h inconclusive
COc1ccccc1/C=C/c1nc2ccccc2c(=O)o1	none (no result: Pf growth 96h, Pf growth 48h)
O=C(Nc1cc([N+](=O)[O-])ccc1Cl)c1ccc2c(c1)OCO2	none
Cn1c(=O)n(Cc2ccccc2F)c(=O)c2c1nc1n2CCN1Cc1ccco1	Pf growth 96h 8.3µM, Pf growth 48h inconclusive
COc1cc(CNC(C)C23CC4CC(CC(C4)C2)C3)ccc1OCC(=O)NC(C)(C)C (stereo not given)	HCV inh inconclusive, Pf growth 48h 10µM
Cc1ccc(S(=O)(=O)N2CCN(C(=O)CSc3nnc(C)s3)C2)cc1	Pf growth 96h 4.1µM (no result: Pf growth 48h)
CCS(=O)(=O)c1ccc2oc(Nc3ccc(OC)cc3)nc2c1	none
COC(=O)c1c(O)c2ccccc2[nH]c1=O	none (no result: Pf growth 96h)
COCCn1c(=NC(=O)c2ccc(S(=O)(=O)N3CCc4ccccc4C3)cc2)sc2cc(OC)ccc21	HCV inh 13µM, Pf growth 96h 5.2µM, Pf growth 48h inconclusive
COc1cc(S(=O)(=O)N2CCOCC2)ccc1NC(=O)COC(=O)CC12CC3CC(CC(C3)C1)C2	HCV inh inconclusive, Pf growth 96h 8.28µM (no result: Pf growth 48h)
CCCCCCOc1ccc(NC(=O)CC2C(=O)N(CC)C(=S)N2Cc2ccco2)cc1 (stereo not given)	HCV inh inconclusive
COc1ccc(NC(=S)Nc2cccnc2)c(OC)c1	Pf growth 96h 15µM
COCCCn1cc(C(=O)c2cc(OC)ccc2OCC(=O)Nc2cc(C)on2)cc(C#N)c1=O	HCV inh inconclusive (no result: Pf growth 96h)
O=C1NN=C(c2ccc(Cl)cc2)CC1c1cccc(Br)c1 (stereo not given)	Pf growth 48h 4.1µM
Cc1cc(N2CCN(S(=O)(=O)c3ccc(Cl)cc3)CC2)c2ccccc2n1	HCV inh 11.2µM (no result: Pf growth 96h, Pf growth 48h)
C[N+]1=C2CCCCCN2C(O)(c2ccccc2)C1 (stereo not given)	Pf growth 96h 8.3µM
Cn1c(=O)c2ncn(CC(=O)N/N=C/c3ccco3)c2n(C)c1=O	Pf growth 96h 5.9µM
CC(OC(=O)CC1CCCC1)C(=O)Nc1ccc(S(N)(=O)=O)cc1 (stereo not given)	none
O=C(Cc1cccc(C(F)(F)F)c1)OCN1C(=O)c2ccccc2C1=O	none
Clc1cccc(N2CCN(CCCN3CCN(c4ccccc4)CC3)CC2)c1	HCV inh 11µM (no result: Pf growth 96h, Pf growth 48h)
COc1cc(N)c(Cl)cc1C(=O)OCC(=O)NCC1CCCO1 (stereo not given)	none (no result: Pf growth 96h, Pf growth 48h)
CCOC(=O)c1cnc(-n2nc(C)cc2C)nc1NCc1ccc2c(c1)OCO2	HCV inh inconclusive, Pf growth 48h 4.65µM (no result: Pf growth 96h)
CC[C@H](C)Cc1cn([C@@H](CCCCNC(=O)OC(C)(C)C)C(=O)NCCCCCCCCCCC(=O)N2CCN(C(=O)OC(C)(C)C)CC2)nn1	HCV inh inconclusive, Pf growth 96h 1µM, Pf growth 48h 2.1µM
Cc1ccc(C2=NNC(=O)C(c3ccc(Cl)cc3)C2)cc1 (stereo not given)	none (no result: Pf growth 96h)
Cn1nc(C(=O)OCc2ccc(F)cc2)c2ccccc2c1=O	none
CC1(C)CC[C@]2(C(=O)O)CC[C@]3(C)C(=CC[C@@H]4[C@@]5(C)CC[C@H](O[C@@H]6O[C@H](C(=O)O)[C@@H](O)[C@H](O[C@@H]7OC[C@H](O)[C@H](O)[C@H]7O)[C@H]6O)C(C)(C)[C@@H]5CC[C@]43C)[C@@H]2C1	HCV inh 11µM (no result: Pf growth 96h, Pf growth 48h)
CC1=CC(=O)C(Sc2ccc(C)cc2)=CC1=O	AMA1 RON2 block 13µM (no result: HCV inh, Pf growth 96h, Pf growth 48h)
O=C1C(Cc2ccccc2)Nc2ncnc(N3CCN(c4ccccc4)CC3)c2N1Cc1ccc(Cl)cc1 (stereo not given)	HCV inh inconclusive, Pf growth 96h 9.3µM, Pf growth 48h 3.7µM
COC[C@@H]1CCCN1[C@@H]1CS(=O)(=O)N[C@H]1COCc1ccccc1	none (no result: HCV inh, Pf growth 96h, Pf growth 48h)
CC1(C)CN=C(N2CCN(C3=NCC(C)(C)S3)CC2)S1	none (no result: AMA1 RON2 block, HCV inh)
CCCCc1ccc(NC(=O)CSc2nc(=O)n(CCN(CC)CC)c3c2CCCC3)cc1	HCV inh inconclusive, Pf growth 96h 2.1µM, Pf growth 48h 12µM
CCCN(CC(=O)Nc1ccccc1OC)C(=O)c1ccc(COc2ccccc2)o1	HCV inh inconclusive, Pf growth 96h inconclusive, Pf growth 48h 15µM
O=c1c2ccccc2oc2cc(C#Cc3ccccn3)ccc12	none (no result: Pf growth 96h, Pf growth 48h)
CCc1ccc(C(C(=O)NC2CCCC2)N(Cc2cccnc2)C(=O)c2csnn2)cc1 (stereo not given)	Pf growth 96h inconclusive, Pf growth 48h inconclusive
CCN(CC)c1ccc(/C=N/NC(=O)c2c(Cl)cnn2C)c(O)c1	HCV inh 3.5µM, Pf growth 96h inconclusive, Pf growth 48h inconclusive
CCNC(=O)c1ccc(NC(=O)CC2SC(N3CCCC3)=NC2=O)cc1 (stereo not given)	none
CC1(C)Oc2ccc3ccc(=O)oc3c2/C(=C/NC2CCCCC2)C1=O	HCV inh 10µM, Pf growth 96h inconclusive, Pf growth 48h inconclusive
Cc1cccc2cc(C(c3nnnn3Cc3ccccc3)N3CCN(C)CC3)c(=O)[nH]c12 (stereo not given)	Pf growth 96h inconclusive
CC(C)(C)OC(=O)NCCCC[C@@H](C(=O)NCCCCCCCCCCC(=O)N1CCN(C(=O)OC(C)(C)C)CC1)n1cc(CCO)nn1	HCV inh inconclusive, Pf growth 96h 2.6µM, Pf growth 48h 1.9µM
COc1ccc(C2=NN(C(=O)c3ccco3)C(c3ccco3)C2)cc1OC (stereo not given)	none
COc1cccc(CN(C)S(=O)(=O)c2ccccc2Br)c1	HCV inh inconclusive (no result: Pf growth 96h, Pf growth 48h)
Cc1cccc(Cn2c(=O)c3c(nc4n3CCN4Cc3ccco3)n(C)c2=O)c1	HCV inh inconclusive, Pf growth 96h 5.9µM, Pf growth 48h 9.3µM
CC(CCc1ccccc1)NC(=O)c1ccccc1Cl (stereo not given)	Pf growth 96h 9.3µM, Pf growth 48h inconclusive
CCOC(=O)CSC1=C(C#N)C(c2ccccc2)C(C(C)=O)=C(C)N1 (stereo not given)	HCV inh inconclusive, Pf growth 48h inconclusive
COc1ccc(-c2cccc(NS(=O)(=O)c3cc([N+](=O)[O-])c(C)c([N+](=O)[O-])c3)c2)nn1	none
Cc1nn(C)c(C(=O)NNC(=O)NC2CCCCC2)c1Cl	none
